We go through seven compounds from PubChem BioAssay (Tox21).

Where “and” joins values, the source holds several entries; their conditions need not be identical. Equal entries are not always repeated. Records with an inconclusive call do not appear. The source holds several records for some structures; these can differ, active in one and inactive in another. Calls of active or inactive are those of the source. Unless noted, calls come from the whole dose curve; as a rule, active = well fitted curve in the direction sought with a large enough effect in the repeat runs; inconclusive = weak or mixed curves; inactive = no such curve, though single readings can be large; an effect the other way counts as inactive or inconclusive.

Assay [1] is described as follows: qHTS assay to identify small molecule agonists of the hypoxia (HIF-1) signaling pathway - cell viability counter screen (AID 1224844; calls by dose curve; note: nearly all actives have a fitted effect of over 50% in size; note: potency is the fitted concentration of half-maximal effect). In short, it runs like this: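 Luminescent ATP content (CellTiter-Glo, 30 min, room temperature) served as the viability measure in HRE-bla ME-180 cells exposed to compounds for 17 hrs in low-serum medium (0.5% dialyzed FBS).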
In general terms: qHTS replaces the single test concentration by a dilution series.

Assay [2] is described as follows: qHTS assay to identify small molecule agonists of H2AX - cell viability counter screen (AID 1224847; calls by dose curve; note: nearly all actives have a fitted effect of over 30% in size; note: potency is the fitted concentration of half-maximal effect). An outline of the steps:
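CHO-K1 wt, 1000 cells/well, o/n 37C; cpds 15 conc, 3 h 37C, 0.76% DMSO; CellTiter-Glo, 30 min RT, luminescence.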

Assay [3] in a line: qHTS assay to identify small molecule antagonists of the estrogen related receptor (ERR) signaling pathway from Tox21 library (AID 1224848). Note: nearly all actives have a fitted effect of over 50% in size. Note: potency is the fitted concentration of half-maximal effect. In short, it runs like this: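 Antagonist-mode screen of the Tox21 10K library in an NTP-provided ERR reporter cell line; 18 h compound exposure at 37 C, luminescence measured with ONE-Glo.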
Assay [4] can be described thus: qHTS assay to identify small molecule agonists of the estrogen related receptor (ERR) signaling pathway from Tox21 library (AID 1224849; calls by dose curve; note: nearly all actives have a fitted effect of over 15% in size). The conditions noted are these: ERR reporter cell line, ONE-Glo luciferase, 18 h; at 92.4 µM (top of the series) unless noted. In short, it runs like this:
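We plated ERR reporter cells, waited 6 h, added compounds in DMSO by pin tool and incubated them 18 h at 37 C. ONE-Glo was then added and luminescence read after 30 min.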

The nature of assay [5]: qHTS RealTime-Glo MT Cell Viability Assay in HepG2 cells - 24 hour (AID 1224867). Note: nearly all actives have a fitted effect of over 50% in size. Note: potency is the fitted concentration of half-maximal effect. In short, it runs like this: (§1)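 HepG2 cells were seeded at 600 cells/well together with NanoLuc luciferase and a cell-permeant prosubstrate, preincubated 5 h at 37 C/5% CO2, then pin-dosed with compounds in DMSO. Nonlytic luminescence from viable cells was read at each time point.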
Assay [6] is described as follows: qHTS RealTime-Glo MT Cell Viability Assay in HEK293 cells - 32 hour (AID 1224868). Note: nearly all actives have a fitted effect of over 50% in size. Note: potency is the fitted concentration of half-maximal effect. An outline of the steps: (§2)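 HEK293 cells were seeded at 600 cells/well together with NanoLuc luciferase and cell-permeant prosubstrate, preincubated 5 h at 37 C/5% CO2, then given compound in DMSO by pintool. Luminescence from viable-cell prosubstrate reduction was read repeatedly over 40 h.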

Assay [7] is described as follows: A CellTox Green Cytotoxicity Assay to monitor cytotoxicity in HEK293 cells - 0 hour (AID 1224869). Note: nearly all actives have a fitted effect of over 50% in size. An outline of the steps: (§3)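 Each value comes from one timepoint of a single continuous run in which HEK293 cells with CellTox Green were exposed to compound for up to 40 h at 37 C, dye fluorescence rising with cell death.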
Assay [8] can be described thus: qHTS RealTime-Glo MT Cell Viability Assay in HepG2 cells - 40 hour (AID 1224870). Note: nearly all actives have a fitted effect of over 50% in size. Note: potency is the fitted concentration of half-maximal effect. An outline of the steps: (§4)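 Real-time viability: cells seeded at 600 per well together with NanoLuc and cell-permeant prosubstrate, compounds added after 5 h incubation. Luminescence tracked at 0, 8, 16, 24, 32 and 40 h of exposure.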
A short description of assay [9]: A CellTox Green Cytotoxicity Assay to monitor cytotoxicity in HEK293 cells - 40 hour (AID 1224871). Note: nearly all actives have a fitted effect of over 45% in size. Note: potency is the fitted concentration of half-maximal effect. In short, it runs like this:
as §3

Assay [10] in a line: qHTS RealTime-Glo MT Cell Viability Assay in HEK293 cells - 40 hour (AID 1224874). Note: nearly all actives have a fitted effect of over 50% in size. Note: potency is the fitted concentration of half-maximal effect. The conditions noted are these: RealTime-Glo luminescence; max response: stronger effect = lower value. In short, it runs like this:
(§5)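 qHTS format; HEK293 cells with NanoLuc/prosubstrate reagent, 37 C/5% CO2 for 5 h pre-dosing; compounds 23 nL in DMSO; luminescence at each time point reflects viable cells.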

Assay [11] can be described thus: A CellTox Green Cytotoxicity Assay to monitor cytotoxicity in HepG2 cells - 16 hour (AID 1224876). Note: nearly all actives have a fitted effect of over 45% in size. Note: potency is the fitted concentration of half-maximal effect. In short, it runs like this: (§6)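 Continuous culture of HepG2 cells with a membrane-impermeant DNA dye; rising fluorescence marks dead cells. Compound exposure lasted up to 40 h at 37 C, with reads every 8 h from 0 h.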
Assay [12] is described as follows: qHTS RealTime-Glo MT Cell Viability Assay in HepG2 cells - 32 hour (AID 1224877). Note: nearly all actives have a fitted effect of over 55% in size. Note: potency is the fitted concentration of half-maximal effect. In short, it runs like this: as §1
A short description of assay [13]: A CellTox Green Cytotoxicity Assay to monitor cytotoxicity in HepG2 cells - 24 hour (AID 1224878). Note: nearly all actives have a fitted effect of over 45% in size. Note: potency is the fitted concentration of half-maximal effect. In short, it runs like this: as §6
Assay [14] can be described thus: A CellTox Green Cytotoxicity Assay to monitor cytotoxicity in HepG2 cells - 40 hour (AID 1224879). Note: nearly all actives have a fitted effect of over 40% in size. Note: potency is the fitted concentration of half-maximal effect. In short, it runs like this: as §6
Assay [15] in a line: qHTS RealTime-Glo MT Cell Viability Assay in HEK293 cells - 0 hour (AID 1224880). Note: nearly all actives have a fitted effect of over 45% in size. Note: potency is the fitted concentration of half-maximal effect. In short, it runs like this: as §5
A short description of assay [16]: qHTS RealTime-Glo MT Cell Viability Assay in HEK293 cells - 16 hour (AID 1224872). Note: nearly all actives have a fitted effect of over 50% in size. Note: potency is the fitted concentration of half-maximal effect. An outline of the steps:
as §2

A short description of assay [17]: qHTS RealTime-Glo MT Cell Viability Assay in HepG2 cells - 8 hour (AID 1224873). Note: nearly all actives have a fitted effect of over 55% in size. Note: potency is the fitted concentration of half-maximal effect. An outline of the steps:
as §4

Assay [18] is described as follows: A CellTox Green Cytotoxicity Assay to monitor cytotoxicity in HEK293 cells - 24 hour (AID 1224875). Note: nearly all actives have a fitted effect of over 45% in size. Note: potency is the fitted concentration of half-maximal effect. An outline of the steps: as §3
A short description of assay [19]: qHTS assay to identify small molecule agonists of the hypoxia (HIF-1) signaling pathway (AID 1224846; active = well fitted activation curve with a large enough effect in the signal ratio in the repeat runs, not every such curve was filed as active; the % refers to the signal ratio). In short, it runs like this:
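Measured by blue/green FRET after loading CCF4-AM: beta-lactamase expressed from a hypoxia response element in ME-180 cells. Test agents were delivered in DMSO and left 17 hrs; cells had been plated 5 hrs earlier in low-serum (0.5% dialyzed FBS) medium.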
% is set by controls: 0 for no effect and ±100 for the full control effect.

`Oc1ccc(C(c2ccc(O)cc2)(C(F)(F)F)C(F)(F)F)cc1`: the Potency result in assay [1], in [5], in assay [7], in assay [8], in assay [12] and in [15] was “inactive” throughout. The Potency in [2] was 113 µM (active); in assay [3], 54.2 µM (active) and 61.1 µM (active); in assay [6] it was 43.4 µM (active); in assay [9], 43.4 µM (active) and inactive; in [10], 38.7 µM (active); in assay [11] it was 54.9 µM (active). Further, the Potency in assay [13] is 54.7 µM (active) and 24.5 µM (active); in [14], 54.7 µM (active) and 54.9 µM (active). In assay [4], the activity change, positive = activation is -65.7% (inactive) and -36.3% (inactive).
With `O=C1C=CC(=O)c2ccccc21`, the Potency was 11 µM (active) in assay [1]; 20.1 µM (active) in assay [2]; 27.3 µM (active) in assay [3]; 21.9 µM (active) in assay [5]; 5.49 µM (active) in assay [6]; 24.5 µM (active) in assay [8]. Moreover, the Potency in [9] is 3.89 µM (active); in [16], 5.49 µM (active); in assay [17] it was 17.4 µM (active); in [10], 4.9 µM (active); in [18], 6.92 µM (active); in [12], 24.5 µM (active). The Potency in [13], in assay [14] and in assay [15] was 12.3 µM (active) in each case. Further, in assay [4], the activity change, positive = activation was -74.8% (inactive). In addition, the Potency result in assay [7] is “inactive”.
As for `CC(C)C1CCC(Cc2ccc(Cl)cc2)C1(O)Cn1cncn1` (stereo not drawn), the Potency in [1] is 54.4 µM (active); in assay [2], 88.9 µM (active); in [3], 27 µM (active); in assay [6], 12.2 µM (active); in assay [8], 48.5 µM (active); in [9] it was 24.3 µM (active). Further, the Potency is 12.2 µM (active) in [16]; 24.3 µM (active) in assay [17]; 10.9 µM (active) in assay [10]; 24.3 µM (active) in assay [18]; 48.5 µM (active) in assay [11]; 48.5 µM (active) in assay [12]. Besides, the Potency in assay [13] and in [14] was 43.2 µM (active) in each case. Moreover, the activity change, positive = activation in assay [4] was -68.5% (inactive). In addition, the Potency entry in assay [7] and in [15] was “inactive” in each case.
As for `O=c1oc2ccccc2c(O)c1Cc1c(O)c2ccccc2oc1=O`, the Potency result in assay [1], in assay [2], in assay [5], in [6], in assay [7] and in assay [8] was “inactive” each time. Further, the Potency result in assay [9], in assay [16], in assay [18], in [11], in [12] and in assay [13] was “inactive” each time. Also, in assay [14], the Potency entry was “inactive”. Also, the activity change, positive = activation in [4] was -18.2% [at 42.5 µM] (inactive). Further, the max response in assay [10] was 0.643% (inactive).
In the case of `N#CCCC(Br)(C#N)CBr` (stereo not drawn), the Potency in [1] is 19.5 µM (active); in assay [2] it was 127 µM (active); in assay [5], 38.9 µM (active); in [6] it was 21.9 µM (active); in assay [8], 38.9 µM (active); in [16], 38.9 µM (active). The Potency is 49 µM (active) in assay [17]; 54.9 µM (active) in assay [18]; 43.6 µM (active) in assay [11]; 34.7 µM (active) in [12]; 38.9 µM (active) in [13]; 24.5 µM (active) in [14]. The activity change, positive = activation in [4] is -45.2% (inactive). In addition, the Potency entry in [7] and in assay [15] was “inactive” throughout.
In the case of `CC(=O)c1cc(C(C)(C)C)cc2c1CCC2(C)C`, the Potency entry in assay [1], in assay [3], in assay [5], in assay [6], in assay [8] and in assay [17] was “inactive” throughout. The Potency result in assay [12] and in [15] was “inactive” throughout. The outcome in [19] was inactive. The activity change, positive = activation in assay [4] was -2.02% (inactive). In addition, the Potency in assay [9] and in assay [18] was 38.9 µM (active) in each case. Also, the max response in assay [10] was -21.2% (inactive).
With `CC1(C)CN=C(NN=C(/C=C/c2ccc(C(F)(F)F)cc2)/C=C/c2ccc(C(F)(F)F)cc2)NC1`, the Potency in assay [1] is 21.9 µM (active); in assay [2] it was 25.3 µM (active); in [3], 13.7 µM (active); in [5] it was 17.4 µM (active); in assay [6], 38.9 µM (active); in assay [8], 15.5 µM (active). Besides, the Potency in assay [16] was 49 µM (active); in [17] it was 24.5 µM (active); in assay [10] it was 38.9 µM (active); in assay [11], 24.5 µM (active); in assay [12], 17.4 µM (active); in [13], 19.5 µM (active). Also, the Potency in [14] is 15.5 µM (active). For the same compound, the activity change, positive = activation in assay [4] was -76.2% (inactive). Also, the Potency entry in assay [7] and in assay [15] was “inactive” throughout.
